Assay results taken from PubChem BioAssay (NCI).
The panel holds about 79,000 compounds, 15% with a hit somewhere; the sample as a whole holds those more often. Activity calls are given as the source filed them. No stated cut-off is given here; in the data, active means growth inhibition above about 70%; inactive means the rest.

Key:
[1] = NCI Yeast Anticancer Drug Screen. Data for the mlh1 strain (AID 171);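 further: 0% = growth of vehicle-treated control cultures of the same strain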; conditions: S. cerevisiae mlh1 strain growth inhibition, hits give high values
Summary of the method: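 Test agents were incubated with yeast bearing a defined DNA damage repair or cell cycle control alteration; values are growth inhibition normalised to vehicle-treated cultures.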

[2] = NCI Yeast Anticancer Drug Screen. Data for the sgs1 strain (AID 173);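 further: 0% = growth of vehicle-only control cultures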; conditions: S. cerevisiae sgs1 mutant, hits give high values
Summary of the method: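 Strain with an altered DNA repair or cell cycle pathway exposed to compound. Growth then measured. Value = inhibition versus vehicle control.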

[3] = NCI Yeast Anticancer Drug Screen. Data for the mlh1 rad18 strain (AID 175); conditions: S. cerevisiae mlh1 rad18 strain growth inhibition, hits give high values
Summary of the method: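 A repair-deficient yeast strain is exposed to test compound, and growth is scored relative to vehicle-treated controls.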

[4] = NCI Yeast Anticancer Drug Screen. Data for the rad18 strain (AID 177); conditions: S. cerevisiae rad18 mutant growth inhibition, hits give high values
Summary of the method: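 DNA-repair-defective yeast; compound treatment; growth inhibition scored against vehicle.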

[5] = NCI Yeast Anticancer Drug Screen. Data for the wt1 strain (AID 149);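 further: 0% = growth of vehicle-treated wt1 cultures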; conditions: S. cerevisiae wt1 strain (SPY 50644) growth inhibition, hits give high values
Summary of the method: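 wt1 yeast, compound-treated; % growth inhibition vs vehicle control.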

[6] = NCI Yeast Anticancer Drug Screen. Data for the rad50EPP+ strain (AID 151);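 further: 0% = growth of vehicle-treated control cultures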; conditions: S. cerevisiae rad50 mutant strain, hits give high values
Summary of the method: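 Measured: growth inhibition of rad50EPP+ yeast. Reference: vehicle-treated controls. Screen uses strains with defined genetic alterations in DNA damage repair or cell cycle control.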

[7] = NCI Yeast Anticancer Drug Screen. Data for the mgt1 strain (AID 153); conditions: S. cerevisiae mgt1 mutant growth inhibition, hits give high values
Summary of the method: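 Compounds were applied to mgt1 mutant yeast, and growth was then compared against vehicle-treated control cultures to give percent inhibition.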

[8] = NCI Yeast Anticancer Drug Screen. Data for the rad50 strain (AID 155);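 further: 0% = growth of vehicle-only cultures of the same strain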; conditions: S. cerevisiae rad50 strain growth inhibition, hits give high values
Summary of the method: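 Genetically altered yeast (DNA repair pathway); compound treatment; growth inhibition vs vehicle ctrl.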

[9] = NCI Yeast Anticancer Drug Screen. Data for the mec2-1 strain (AID 157); conditions: S. cerevisiae mec2-1 strain, hits give high values
Summary of the method: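 Compounds were applied to mec2-1 yeast cells. Their growth was then compared with that of vehicle-treated cultures to give growth inhibition.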

[10] = NCI Yeast Anticancer Drug Screen. Data for the rad14 strain (AID 159);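 further: 0% = growth of vehicle-treated control cultures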; conditions: S. cerevisiae rad14 strain growth inhibition, hits give high values
Summary of the method: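 Test compounds were applied to a repair-deficient yeast strain. Its growth was then compared with that of cultures given vehicle alone, and inhibition was expressed relative to those controls.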

[11] = NCI Yeast Anticancer Drug Screen. Data for the sgs1 mgt1 strain (AID 161);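 further: 0% = growth of cultures given vehicle only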; conditions: S. cerevisiae sgs1 mgt1 strain, hits give high values
Summary of the method: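 Yeast cells carrying a defined DNA-repair defect were exposed to test compounds. Growth inhibition was measured relative to vehicle-treated controls.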

[12] = NCI Yeast Anticancer Drug Screen. Data for the CLN2oe strain (AID 163);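 further: 0% = growth of vehicle-only control cultures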; conditions: S. cerevisiae CLN2oe strain, hits give high values
Summary of the method: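 Cells of an engineered yeast line with disturbed cell-cycle regulation are treated with compound. Inhibition of growth is then calculated relative to the vehicle-treated reference.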

[13] = NCI Yeast Anticancer Drug Screen. Data for the cln2 rad14 strain (AID 165);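 further: 0% = growth equal to vehicle treated cultures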; conditions: S. cerevisiae cln2 rad14 strain, hits give high values
Summary of the method: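 Strain: cln2 rad14 yeast, altered in cell cycle control and DNA damage repair. Read-out: growth inhibition vs vehicle.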

[14] = NCI Yeast Anticancer Drug Screen. Data for the bub3 strain (AID 167); conditions: S. cerevisiae bub3 mutant strain, hits give high values
Summary of the method: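 Yeast carrying a defined mutation is treated with each compound, and growth is compared with that of vehicle-exposed cells to give inhibition.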

[15] = NCI Yeast Anticancer Drug Screen. Data for the wt2 strain (AID 169);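 further: 0% = growth of vehicle-treated yeast cultures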; conditions: S. cerevisiae wt2 strain growth inhibition, hits give high values
Summary of the method: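 Growth of compound-treated yeast is measured and expressed as inhibition relative to vehicle-only controls.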

[16] = at 5.0 µM (retest, dose inferred, filed as 0.5)
[17] = at 50.0 µM (retest, dose inferred, filed as 5.0)

Measured: growth inhibition

CS(=O)(=O)OCCN(CCOS(C)(=O)=O)c1ccc(C=O)cc1
inactive: [1]; at 1.2 µM 2% | [1]; at 3.7 µM 11% | [1]; at 11.0 µM 25% | [1]; at 33.0 µM 53% | [2]; at 1.2 µM 15% | [2]; at 3.7 µM 35% | [2]; at 11.0 µM 58%
active: [1]; at 100.0 µM 82% | [2]; at 33.0 µM 80% | [2]; at 100.0 µM 89% | [3]; [16] 76% | [3]; [17] 95% | [3]; at 50.0 µM 91% | [4]; at 1.2 µM 85% | [4]; at 3.7 µM 92% | [4]; at 11.0 µM 95% | [4]; at 33.0 µM 96% | [4]; at 100.0 µM 96%

CN(C)CCC(C(=O)C(Br)Br)(c1ccccc1)c1ccccc1
inactive: [5]; at 1.2 µM -2% | [5]; at 3.7 µM -1% | [5]; at 11.0 µM 26% | [6]; at 1.2 µM -2% | [6]; at 3.7 µM -5% | [6]; at 11.0 µM -1% | [6]; at 33.0 µM 21% | [7]; at 1.2 µM -1% | [7]; at 3.7 µM 0% | [8]; at 1.2 µM 0% | [8]; at 3.7 µM 12% | [8]; [16] 16% | [9]; at 1.2 µM 3% | [9]; at 3.7 µM 2% | [9]; [16] 16% | [9]; [17] 38% | [10]; at 1.2 µM 7% | [10]; at 3.7 µM 30% | [11]; [16] 40% | [12]; at 1.2 µM 0% | [12]; at 3.7 µM 12% | [13]; [16] 19% | [14]; at 1.2 µM -6% | [14]; at 3.7 µM 0% | [14]; [16] -69% | [15]; at 1.2 µM 0% | [15]; at 3.7 µM 2% | [1]; at 1.2 µM 2% | [1]; at 3.7 µM 1% | [1]; at 11.0 µM 61% | [3]; [16] 33% | [4]; at 1.2 µM 2% | [4]; at 3.7 µM 11%
active: [5]; at 33.0 µM 98% | [5]; at 100.0 µM 99% | [6]; at 100.0 µM 72% | [7]; at 11.0 µM 96% | [7]; at 33.0 µM 99% | [7]; at 100.0 µM 99% | [8]; at 11.0 µM 82% | [8]; at 33.0 µM 99% | [8]; [17] 99% | [8]; at 50.0 µM 98.8% | [8]; at 100.0 µM 99% | [9]; at 11.0 µM 96% | [9]; at 33.0 µM 99% | [9]; at 50.0 µM 99.3% | [9]; at 100.0 µM 100% | [10]; at 11.0 µM 95% | [10]; at 33.0 µM 99% | [10]; at 100.0 µM 99% | [11]; [17] 99% | [11]; at 50.0 µM 97.3% | [12]; at 11.0 µM 74% | [12]; at 33.0 µM 99% | [12]; at 100.0 µM 98% | [13]; [17] 99% | [13]; at 50.0 µM 99.1% | [14]; at 11.0 µM 94% | [14]; at 33.0 µM 99% | [14]; [17] 98% | [14]; at 50.0 µM 99.5% | [14]; at 100.0 µM 99% | [15]; at 11.0 µM 73% | [15]; at 33.0 µM 99% | [15]; at 100.0 µM 99% | [1]; at 33.0 µM 99% | [1]; at 100.0 µM 100% | [3]; [17] 99% | [3]; at 50.0 µM 99% | [4]; at 11.0 µM 88% | [4]; at 33.0 µM 99% | [4]; at 100.0 µM 99%

Nc1nc(N)c(-c2ccc(Cl)c(Cl)c2)c(CP(Cl)(Cl)(Cl)Br)n1
active: [8]; at 33.0 µM 76% | [8]; [17] 80% | [9]; [17] 78% | [11]; [17] 82% | [14]; [17] 78% | [15]; at 33.0 µM 80% | [15]; at 100.0 µM 94% | [1]; at 100.0 µM 88% | [2]; at 33.0 µM 74% | [2]; at 100.0 µM 92% | [3]; [17] 88% | [4]; at 11.0 µM 75% | [4]; at 33.0 µM 79% | [4]; at 100.0 µM 74%
inactive: [5]; at 1.2 µM 9% | [5]; at 3.7 µM 16% | [5]; at 11.0 µM 45% | [5]; at 33.0 µM 55% | [5]; at 100.0 µM 48% | [6]; at 1.2 µM -2% | [6]; at 3.7 µM 4% | [6]; at 11.0 µM 20% | [6]; at 33.0 µM 33% | [6]; at 100.0 µM 48% | [8]; at 1.2 µM 9% | [8]; at 3.7 µM 46% | [8]; [16] 53% | [8]; at 11.0 µM 69% | [8]; at 50.0 µM 62% | [8]; at 100.0 µM 59% | [9]; at 1.2 µM 4% | [9]; at 3.7 µM 7% | [9]; [16] 39% | [9]; at 11.0 µM 13% | [9]; at 33.0 µM 38% | [9]; at 50.0 µM 42.4% | [9]; at 100.0 µM 27% | [10]; at 1.2 µM 6% | [10]; at 3.7 µM 8% | [10]; at 11.0 µM 27% | [10]; at 33.0 µM 37% | [10]; at 100.0 µM 54% | [11]; [16] 30% | [11]; at 50.0 µM 63.6% | [12]; at 1.2 µM -2% | [12]; at 3.7 µM -6% | [12]; at 11.0 µM -9% | [12]; at 33.0 µM -2% | [12]; at 100.0 µM 10% | [13]; [16] 0% | [13]; [17] 22% | [13]; at 50.0 µM 9.75% | [14]; at 1.2 µM 10% | [14]; at 3.7 µM 23% | [14]; [16] 45% | [14]; at 11.0 µM 42% | [14]; at 33.0 µM 56% | [14]; at 50.0 µM 51.4% | [14]; at 100.0 µM 55% | [15]; at 1.2 µM 7% | [15]; at 3.7 µM 18% | [15]; at 11.0 µM 56% | [1]; at 1.2 µM -8% | [1]; at 3.7 µM -2% | [1]; at 11.0 µM 7% | [1]; at 33.0 µM 48% | [2]; at 1.2 µM -1% | [2]; at 3.7 µM 6% | [2]; at 11.0 µM 49% | [3]; [16] 64% | [3]; at 50.0 µM 58.4% | [4]; at 1.2 µM 13% | [4]; at 3.7 µM 45%
